# From ChEMBL document CHEMBL4513216, “Probing the Open Global Health Chemical Diversity Library for Multistage-Active Starting Points for Next-Generation Antimalarials” (ACS Infect Dis, 2020)
# Out of some 69,000 compounds screened, about 8,600 (12%) showed an effect of 50% or more. The full list was thinned out, with strong results kept by preference.
# System: Plasmodium berghei
# Test: Screen against P. berghei liver stage (PbLuc), transformed with Luciferase, at 10uM
# Format: functional, HepG2
# Conditions: tested at 10 uM
row,SMILES,INHIBITION [%]
1,CCN1CCN(C(=O)CCC2CCN(C(=O)CCSC)CC2)CC1,33.5
2,CCSc1ccc(C(=O)N2CCC3(CC2)[C@H](O)C[C@@H]3O)s1,16.7
3,COc1ccc(-c2cc(CN)ccc2F)c(OC)c1OC,30.9
4,COCCC(C)NC(=O)N1CCSC(C)(C)C1 (centres undefined),48.3
5,N#Cc1ccnc(N2CCC(NCCN3CCCC3)CC2)c1,57.3
6,Cc1ccc(NC2CCN(C(=O)c3cccnc3N(C)C)CC2)nn1,21.6
7,CN1CCN(Cc2noc(CC3CCc4ccccc43)n2)CC1 (centres undefined),42.1
8,COCC(C)NCc1ccc2[nH]c(C)c(C)c2c1 (centres undefined),2.9
9,CC(CC(=O)O)CC(=O)Nc1sc2c(c1C(N)=O)CCc1ccccc1-2 (centres undefined),27.5
10,NCc1cnc(Nc2ccccc2)nc1,23.1
11,Cc1cccc(C(=O)N2CCN(C(=O)Cc3ccccn3)CC2)c1C,31.8
12,Cc1cccc(CN2C(=O)CCC23CCN(C(=O)c2ccco2)CC3)c1,-7.28
13,Cc1cccc(N2CC3(CCN(c4nncs4)C3)CC2=O)c1 (centres undefined),14.5
14,Cc1nn(C)cc1CN1CCCC(n2c(=O)oc3ccccc32)C1 (centres undefined),43.35
15,Clc1ccc2cccnc2c1CN1CCCCC1Cn1cncn1 (centres undefined),45.65
16,O=S(=O)(C/C=C/c1ccccc1)Cc1nc(C2CC2)no1,45
17,O=C(CCCNc1ncccn1)N1CCCC(n2cncn2)C1 (centres undefined),27.6
18,CCNC(=O)C1CCN(Cc2ccc(C(=O)Nc3nnc(C)s3)cc2)C1 (centres undefined),57.35
19,Cc1oc(C(C)C)cc1C(=O)N1C[C@@H]2CC[C@H]1CN(S(=O)(=O)N(C)C)C2,-19.5
20,CC(C)c1nc(CN(C)C(=O)c2ccc(CN3CCCCC3)cc2)cs1,65.3
21,CC1CN(C(=O)c2cnn(-c3ccccn3)c2C(C)C)CC(C)(C)O1 (centres undefined),51.5
22,Cc1nc(CNC(=O)NC2CCN(c3ncccc3Cl)C2)no1 (centres undefined),25.4
23,Cc1cc(=O)n(CCNS(=O)(=O)c2ccccc2)cn1,31.3
24,CCC(CNC(=O)c1cccc(S(=O)(=O)NC)c1)N1CCCC1 (centres undefined),18

row,SMILES,INHIBITION [%]
1,Cc1cc(C[C@@H]2CCC[C@H]2NCc2c[nH]nc2-c2ccccc2)on1,5.56
2,CCc1ccc(C(=O)NC[C@H]2CCCN2C(=O)c2ccc(CC)o2)o1,-3.68
3,COc1ccc(CN2C[C@@H]3CN(Cc4cccnc4)CCO[C@@H]3C2)cc1,64.5
4,F[C@@H]1CN(CC2CC2)C[C@@H]1OCc1nc2ccccc2o1,-3.5
5,CN(Cc1ccc2c(c1)OCCO2)c1ncc(S(N)(=O)=O)s1,54.4
6,O=C(NCc1ccc2nonc2c1)C1CCN(C(=O)C2CCC2)CC1,-119
7,COCCCN1CC2(CCCN(CCn3cc(Cl)cn3)C2)CCC1=O (centres undefined),17.4
8,Clc1ccc(CN2CCc3c(ncn3C3CC3)C2)c2ncccc12,66.3
9,Cn1cc(C(=O)NCc2cn3c(n2)CN(CC2CCOC2)CC3)cn1 (centres undefined),-11.6
10,CC(C)c1nccn1C1CCCN(C(=O)c2ccc3c(c2)COC3)C1 (centres undefined),-49.5
11,O=C(CC1CC1)N1CCC(O)(CN2CCN(c3ccccc3)CC2)C1 (centres undefined),17.4
12,CC(Nc1nc2c(cnn2C)c(=O)[nH]1)c1ccccn1 (centres undefined),30.9
13,CCn1cnc(NC(=O)N2CCCC(c3ccccc3)CC2)n1 (centres undefined),22.4
14,Cc1n[nH]c(C)c1CCCN(C)c1cc(N(C)C)ncn1,8.51
15,CCc1oc(C(=O)NC(C)c2ncn[nH]2)cc1CN1CCCC1 (centres undefined),7.24
16,COc1c(C2CCCN2C(=O)c2ccnc(C)n2)c(C)nn1C (centres undefined),3.73
17,CCN1CCN(C2CCN(CC(=O)NCC(F)(F)F)CC2)C1=O,-3.2
18,COc1ccnc(CNc2nc(C)nc3ccsc23)c1,76.9
19,Nc1nc2c(c(=O)[nH]1)CCN(C(=O)c1ccccc1N1CCCC1)C2,8.24
20,Cc1noc(-c2cccnc2N2CCN(c3cnn(C)c3)CC2)n1,-26.8
21,O=C(O)C1CCCN1c1nc(-c2ccc(Cl)c(Cl)c2)cc(C(F)(F)F)n1 (centres undefined),80.5
22,Cc1nc(N2CCCN(C(=O)c3ccsc3)CC2)c2cnn(C)c2n1,14.4
23,CC(C)N[C@@H]1CO[C@H](CNC(=O)Nc2ccccc2)[C@H]1O,50.2
24,CSCC[C@@H](CO)Nc1ccc(-c2nc(C3CC3)no2)cn1,54.4

row,SMILES,INHIBITION [%]
1,O=C(NCCn1ccnc1)N1CCCC1c1ccncc1 (centres undefined),31.9
2,CC(C(=O)NCCCN1CCN(c2ccccc2)CC1)n1cncn1 (centres undefined),-16
3,O=C(NCCNc1cnccn1)N1CCCCCC1,47
4,O=C(c1ccc[nH]1)N1CC[C@@H](OCC2CC2)[C@@H]1Cc1cccnc1,-68.6
5,Cc1ncc(C(=O)N2C[C@@H]3CC[C@H]2CN(S(=O)(=O)N(C)C)C3)c(C)n1,34.8
6,CC(C)(C)n1ncc2c1CCCC2NCc1ccc2ncccc2c1 (centres undefined),72.8
7,CCn1c(-c2ccccc2)nn(CC(=O)NCCc2ccc(C)o2)c1=O,-19.1
8,Cc1cc(C(=O)NCc2cc(C)oc2C)no1,-13
9,COc1ccc(NC(=O)N2CCN(c3ncccn3)CC2)cn1,-7.11
10,CO[C@@H]1CCN(Cc2cnn(C)c2)[C@@H]2CN(Cc3cccnc3)C[C@@H]21,5.96
11,Cc1nn(C)c(C)c1C1COCCN1C(=O)NC1CC1 (centres undefined),17.5
12,CCN1CCn2c(C)cnc2C12CCN(C(=O)c1ccco1)CC2,3.81
13,NC(=O)NC(CC(=O)N1CCc2sccc2C1)c1cccc(Br)c1 (centres undefined),14.9
14,Cc1ncc2c(n1)CN(Cc1nc(C)c(C)o1)CC2,38
15,CC(C)Nc1nc2c(cc1C(=O)NCC1CC1)CCN(C)CC2,34.1
16,COc1ccc2c(c1)CCCN(C(C)C(=O)NC(C)C)C2 (centres undefined),-9.87
17,Cc1c(Br)cnn1C(C)C(=O)Nc1nncs1 (centres undefined),39.9
18,CCS(=O)(=O)NCC(=O)NC1(C)CCc2ccccc2C1 (centres undefined),-9.39
19,Cc1ccc(CN2C[C@@H]3C[C@H](C(=O)Nc4cccnc4)[C@H](C2)O3)cc1,64.9
20,CCn1ccnc1CN1CCN(CCCS(C)(=O)=O)CC1C (centres undefined),8.31
21,CC(=O)N1CCn2cc(CNC(=O)c3cccn3C)nc2C1,38.1
22,O=c1ccc2c([nH]1)CCC(NCc1ccncc1)C2 (centres undefined),11.5
23,CC(=O)N1CCC2(C1)c1ccccc1S(=O)(=O)N2C (centres undefined),50.4
24,CN(C)c1cncc(C2CCCN(c3cnccn3)C2)n1 (centres undefined),17.77

row,SMILES,INHIBITION [%]
1,CC(=O)N1CCN(c2cnnc(N3CCCC3)c2)CC1,31.9
2,CNC(=O)c1ccc(OC)c(NCc2noc(-c3ccsc3)n2)c1,-48.5
3,COCCNC(=O)c1cc(-n2cccc2)ccc1Cl,22.2
4,Cc1c(CN2CCCC(C(=O)c3ccc(C(C)(C)C)cc3)C2)cnn1C (centres undefined),89.4
5,Cn1cccc1C(=O)N1CCc2c(CNS(C)(=O)=O)cncc2C1,-7.29
6,CCOC(=O)CN(C)C1CCc2ccccc21 (centres undefined),34.7
7,CC(C)CCN1C2(CCN(C(=O)C3(C)CC3)C2)c2ccccc2S1(=O)=O (centres undefined),6.55
8,CCC(CC)(CNC(=O)OC(C)(C)C)NC(=O)C1CCOCC1,-50.8
9,CCC(C)NC(=O)Nc1ccc(CN2CCOC2=O)cc1 (centres undefined),29
10,CC(C)c1cc(C(=O)NCCCN(C)C)nc(N2CCCC2)n1,52.4
11,CCCNC(=O)CCNC(=O)N1CCC(=Cc2ccccc2)CC1,9
12,O=C(NC1CC1)C1CCN(c2cccc(C(F)(F)F)n2)CC1,86.8
13,Cn1cncc1-c1nnc([C@H]2CCN(Cc3ccc(CO)o3)C2)o1,-18.2
14,Cn1nc2c(cc1=O)CN(Cc1nc(N)c3ccccc3n1)CC2,57.7
15,O=C(NCCCN1CCOCC1)c1ccc(Cl)cc1Cl,-4.52
16,CCNC(=O)N1CCC(Nc2nccc(NCC)n2)CC1,20.4
17,Cc1cccc(CN2C[C@@H]3OCCN(C)[C@@H]3C2)n1,-22.7
18,Cc1nc(CN2CC[C@@H](OCC3CC3)[C@@H]2Cc2cccnc2)cs1,10.5
19,Cc1cccc(C)c1OCC(=O)NC(C)c1nnc2n1CCC2 (centres undefined),-29.2
20,Cc1nc(C)n(CC2CCCN(CC(=O)NC3CCOCC3)C2)n1 (centres undefined),-17
21,N#Cc1ncn(CCS(=O)(=O)c2ccc(Br)cc2)n1,41.4
22,Cc1cc(O)n2nc(C3CCN(C(=O)c4ccccn4)CC3)cc2n1,7.55
23,CNS(=O)(=O)c1ccc(CNC(=O)N2CCOC(C)C2)cc1 (centres undefined),50
24,CCc1ncc2c(n1)CN(Cc1nc3c(F)cccc3[nH]1)CC2,52.8

row,SMILES,INHIBITION [%]
1,Oc1nc(N2CCCC2)nc2c1CCN(Cc1ccsc1)CC2,61.7
2,O=C(NCC1CC1)Nc1cnc2ccc(F)cc2c1O,23.2
3,CCC[C@@H]1CN(Cc2cc3c(cc2OC)OCCO3)C[C@H]1C(=O)O,54.4
4,CN(C)C(C(=O)N1CCSCC1)c1ccccc1F (centres undefined),32.8
5,COc1ccc(Nc2nc(N)c(C(C)=O)s2)cc1Cl,17.6
6,CNc1cc2c(nn1)CCN(C(=O)c1coc(Br)c1)C2,3.73
7,CCNc1cc2c(nn1)CCN(C(=O)c1cc3nc(C)ccc3o1)C2,35.3
8,Cc1ccoc1C(=O)N1CC[C@H]2C[C@H](c3nnc(C4CC4)o3)O[C@@H]2C1,54.8
9,Cc1ccc(CN(CCCn2ccnc2)Cc2cnn(C)c2)s1,24.4
10,Cc1nc(CN(C)CC2CCCN2c2cccnn2)oc1C (centres undefined),-27.8
11,Fc1cnc(N2CCn3cc(CNc4ccccn4)nc3C2)nc1,47.2
12,OCc1cc2ccccc2nc1NCC1CCN(CC(F)(F)F)C1 (centres undefined),63.8
13,Cc1nnc2n1CCN(CCOc1cccc(C#N)c1)C2,44.1
14,COC(=O)N1CCC(c2nnc(Cn3ccnc3)n2C)CC1,1.48
15,CN(C)c1ccc(CC2CCCN(c3cnccn3)C2)nn1 (centres undefined),-14.2
16,CN(C)C(=O)CN1C[C@H]2CC[C@@H](C1)N(C(=O)Cc1ccccc1Cl)C2,25.1
17,CSCC(C)(O)CNc1cccc(F)c1C#N (centres undefined),56.5
18,CCN(CC1CN(Cc2cccnc2)CCO1)c1cccnn1 (centres undefined),48.3
19,Cc1onc(-c2ccncc2)c1C(=O)NC1CCCOC1 (centres undefined),10.8
20,CC(NC(=O)CSCC#N)c1ccccc1 (centres undefined),55.5
21,CCS(=O)(=O)N1CCC(OC)c2ccccc2N(CC(=O)NC)C(=O)C1 (centres undefined),43.4
22,Cc1noc(C)c1-c1cc(CCC2CN(CCC(N)=O)CCO2)ncn1 (centres undefined),-2.2555
23,NC(=O)c1cn(CC2CC2)c(C2CC2)n1,-2.03
